Active and inactive are the calls of the source. Rule for the calls: active = hit-call score of the fitted dose curve at least 0.9, where 1 is the maximum; inactive = score below 0.9.
Legend:
[1] = CEETOX_H295R_TESTO: CeeTox H295R High-throughput Steroidogenesis Assay for Testosterone (TESTO) (AID 2283457); conditions: actives raise or lower the signal;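 for AC50: cells exposed to chemicals for 48 h before medium collection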
Procedure, shortened: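 Testosterone secreted into the medium over 48 h by H295R cells (maximum passage 10) was quantified by LC-MS/MS after MTBE extraction. Fitted in both directions against DMSO, with concentrations diluted until MTT viability was ≥70%.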

[2] = read-out: catalase (CAT), CAT (gene 847); experiment: LTEA_HepaRG_CAT: Life Technologies and Expression Analysis (LTEA) Assay for catalase (CAT) using HepaRG (AID 2283452); conditions: mRNA level, 48 h; actives raise or lower the signal;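 for AC50: TaqMan qRT-PCR signal normalized to ACTB GAPDH and POLR2A housekeeping genes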
Procedure, shortened: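 Expression of CAT was quantified by TaqMan qRT-PCR with ACTB/GAPDH/POLR2A normalization after 48 h chemical exposure of HepaRG. Eight-point half-log series, top 100 uM, in 0.5% DMSO; gain or loss fitted against vehicle.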

[3] = read-out: flavin-containing dimethylaniline monooxygenases 3 (FMO3), FMO3 (gene 2328); experiment: LTEA_HepaRG_FMO3: Life Technologies and Expression Analysis (LTEA) Assay for flavin-containing dimethylaniline monooxygenases 3 (FMO3) using HepaRG (AID 2283453); conditions: mRNA level, 48 h; actives raise or lower the signal;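 for AC50: differentiated human HepaRG liver cells in serum-free induction medium; FMO3 transcript by TaqMan qRT-PCR normalized to ACTB GAPDH and POLR2A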
Procedure, shortened: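 HepaRG, 48 h exposure, 8-pt half-log series from 100 uM, 0.5% DMSO vehicle, duplicates; FMO3 transcript by Fluidigm TaqMan qRT-PCR, housekeeping-normalized; gain/loss fit vs DMSO.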

[4] = read-out: Cytochrome P450 (CYP1A1), CYP1A1 (gene 1543); experiment: LTEA_HepaRG_CYP1A1: Life Technologies and Expression Analysis (LTEA) Assay for Cytochrome P450 (CYP1A1) using HepaRG (AID 2283454); conditions: mRNA level, 48 h; actives raise or lower the signal
Procedure, shortened: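 CYP1A1 transcript levels measured by Fluidigm qRT-PCR against three housekeeping genes, 48 h after chemical dosing of human HepaRG cells (highest concentration 100 uM, half-log steps, 0.5% DMSO vehicle). Gain or loss of signal fitted relative to DMSO.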

[5] = read-out: CFLAR gene, CFLAR (gene 8837); experiment: LTEA_HepaRG_CFLAR: Life Technologies and Expression Analysis (LTEA) Assay for CFLAR gene using HepaRG (AID 2283455); conditions: mRNA level, 48 h; actives raise or lower the signal
Procedure, shortened: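 HepaRG, 48 h exposure, 8-pt conc-response (100 uM top, half-log), 0.5% DMSO vehicle, duplicates. CFLAR expression by qRT-PCR; ACTB/GAPDH/POLR2A normalization; gain or loss fit vs DMSO baseline.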

[6] = read-out: Forkhead box O1 (FOXO1), FOXO1 (gene 2308); experiment: LTEA_HepaRG_FOXO1: Life Technologies and Expression Analysis (LTEA) Assay for Forkhead box O1 (FOXO1) using HepaRG (AID 2283456); conditions: mRNA level, 48 h; actives raise or lower the signal
Procedure, shortened: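 Readout is FOXO1 transcript level by multiplexed qRT-PCR against three housekeeping genes, curve-fitted in both directions relative to 0.5% DMSO vehicle. Human HepaRG cultures received chemicals for 48 h, up to 100 uM in half-log steps.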

[7] = read-out: growth arrest and DNA damage 45 (GADD45A), GADD45A (gene 1647); experiment: LTEA_HepaRG_GADD45A: Life Technologies and Expression Analysis (LTEA) Assay for growth arrest and DNA damage 45 (GADD45A) using HepaRG (AID 2283458); conditions: mRNA level, 48 h; actives raise or lower the signal
Procedure, shortened: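 Human HepaRG liver cells are treated in duplicate for 48 h with chemicals in 0.5% DMSO, highest concentration 100 uM. Expression is read by qRT-PCR and analyzed in both directions against vehicle.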

[8] = read-out: Forkhead box O3 (FOXO3), FOXO3 (gene 2309); experiment: LTEA_HepaRG_FOXO3: Life Technologies and Expression Analysis (LTEA) Assay for Forkhead box O3 (FOXO3) using HepaRG (AID 2283459); conditions: mRNA level, 48 h; actives raise or lower the signal
Procedure, shortened: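 HepaRG, 48 h post-dose; 8 conc., half-log from 100 uM, 0.5% DMSO, duplicates; serum-free induction medium. Readout: FOXO3 mRNA, TaqMan qRT-PCR, housekeeping-normalized. Bidirectional curve fit vs DMSO baseline.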

[9] = read-out: ABC Transporter (ABCB1), ABCB1 (gene 5243); experiment: LTEA_HepaRG_ABCB1: Life Technologies and Expression Analysis (LTEA) Assay for ABC Transporter (ABCB1) using HepaRG (AID 2283460); conditions: mRNA level, 48 h; actives raise or lower the signal
Procedure, shortened: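 Expression of ABCB1 was quantified by qRT-PCR against three housekeeping genes after human HepaRG cultures received test chemicals for 48 hours. Concentrations spanned eight half-log steps topping at 100 uM in 0.5% DMSO; gain or loss of signal was fitted relative to vehicle.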

[10] = read-out: growth arrest and DNA damage 45 (GADD45B), GADD45B (gene 4616); experiment: LTEA_HepaRG_GADD45B: Life Technologies and Expression Analysis (LTEA) Assay for growth arrest and DNA damage 45 (GADD45B) using HepaRG (AID 2283461); conditions: mRNA level, 48 h; actives raise or lower the signal
Procedure, shortened: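 Transcript level quantified by Fluidigm TaqMan qRT-PCR with three housekeeping genes for normalization, analyzed for up- or down-regulation against 0.5% DMSO. HepaRG cultures dosed 48 h at eight half-log concentrations up to 100 uM, duplicates.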

CC(C)CCOCCC(C)C
outcome [1]: inactive

OCC(CO)(CBr)CBr
outcome [2]: inactive
outcome [3]: inactive
outcome [4]: inactive
outcome [5]: inactive
outcome [6]: inactive
outcome [7]: inactive
outcome [8]: inactive
outcome [9]: inactive
outcome [10]: inactive

CS(=O)(=O)c1ccc([C@@H](CC2CCCC2)C(=O)Nc2cnccn2)cc1Cl
AC50 [2]: 83.3 µM (active)
AC50 [3]: 78.6 µM (active)
outcome [5]: inactive
outcome [6]: inactive
AC50 [7]: 9.92 µM (active)
outcome [8]: inactive
outcome [10]: inactive

N=C(N)c1ccc(OCCCCCOc2ccc(C(=N)N)cc2)cc1
AC50 [2]: 6.7 µM (active)
AC50 [3]: 6.68 µM (active)
outcome [4]: inactive
AC50 [5]: 30.5 µM (active)
AC50 [6]: 43.8 µM (active)
AC50 [7]: 4.21 µM (active)
outcome [8]: inactive
AC50 [9]: 4.87 µM (active)
AC50 [10]: 7.1 µM (active)

CC(C)(c1ccc(Oc2ccc(N)cc2)cc1)c1ccc(Oc2ccc(N)cc2)cc1
AC50 [1]: 0.334 µM (active)

c1cc[nH]c1
outcome [1]: inactive

CCCCC(CC)C(=O)O (centres undefined)
outcome [2]: inactive
AC50 [4]: 50 µM (active)
outcome [5]: inactive
outcome [7]: inactive
outcome [8]: inactive
outcome [9]: inactive
outcome [10]: inactive

CCCCC=O
outcome [2]: inactive
outcome [3]: inactive
outcome [4]: inactive
outcome [5]: inactive
outcome [6]: inactive
outcome [7]: inactive
outcome [8]: inactive
outcome [9]: inactive
outcome [10]: inactive

CN(C)CCOC(c1ccccc1)c1ccccc1
outcome [2]: inactive
outcome [3]: inactive
outcome [5]: inactive
outcome [6]: inactive
outcome [7]: inactive
outcome [8]: inactive
outcome [9]: inactive
outcome [10]: inactive

O=C(NCc1ncc(C(F)(F)F)cc1Cl)c1c(Cl)cccc1Cl
outcome [1]: inactive

CCC(C)c1ccccc1O (centres undefined)
outcome [2]: inactive
outcome [3]: inactive
AC50 [4]: 50 µM (active)
outcome [5]: inactive
outcome [6]: inactive
outcome [7]: inactive
outcome [8]: inactive
outcome [9]: inactive
outcome [10]: inactive

CCCCCCCCCCCCCCC
outcome [2]: inactive
outcome [3]: inactive
AC50 [4]: 50 µM (active)
outcome [5]: inactive
outcome [6]: inactive
outcome [7]: inactive
outcome [8]: inactive
outcome [9]: inactive
outcome [10]: inactive

COc1cc([N+](=O)[O-])ccc1N
outcome [1]: inactive

CCCCCCCCCCCCOS(=O)(=O)O
AC50 [3]: 85.6 µM (active)
AC50 [4]: 61.6 µM (active)
outcome [5]: inactive
outcome [6]: inactive
outcome [7]: inactive
outcome [8]: inactive
AC50 [9]: 77.2 µM (active)
outcome [10]: inactive

O=C(c1ccccc1)c1ccccc1
outcome [2]: inactive
outcome [3]: inactive
outcome [5]: inactive
outcome [6]: inactive
outcome [7]: inactive
outcome [8]: inactive
outcome [9]: inactive
outcome [10]: inactive

Oc1cc2ccccc2cc1O
outcome [1]: inactive

Cc1cccc2c1ccc1ccccc12
outcome [1]: inactive

Cc1[nH]nc2c1N=C(c1ccccc1Cl)c1cc([N+](=O)[O-])ccc1N2
AC50 [2]: 16.1 µM (active)
AC50 [3]: 9.1 µM (active)
AC50 [4]: 81.8 µM (active)
AC50 [5]: 12.9 µM (active)
AC50 [6]: 5.4 µM (active)
AC50 [7]: 88.8 µM (active)
AC50 [8]: 12.6 µM (active)
AC50 [9]: 0.742 µM (active)
AC50 [10]: 4.57 µM (active)

O=C(CCCN1CCC(O)(c2ccc(Cl)cc2)CC1)c1ccc(F)cc1
AC50 [2]: 68.4 µM (active)
AC50 [3]: 73.7 µM (active)
AC50 [4]: 12.4 µM (active)
outcome [5]: inactive
AC50 [6]: 81.2 µM (active)
AC50 [7]: 75 µM (active)
outcome [8]: inactive
AC50 [9]: 85.6 µM (active)
outcome [10]: inactive

CC(=O)Nc1ccc(O)cc1
outcome [2]: inactive
outcome [3]: inactive
AC50 [4]: 50 µM (active)
outcome [5]: inactive
outcome [6]: inactive
outcome [7]: inactive
outcome [8]: inactive
outcome [9]: inactive
outcome [10]: inactive

CN(Cc1cnc2nc(N)nc(N)c2n1)c1ccc(C(=O)N[C@@H](CCC(=O)O)C(=O)O)cc1
outcome [2]: inactive
outcome [3]: inactive
outcome [4]: inactive
outcome [5]: inactive
outcome [6]: inactive
outcome [7]: inactive
outcome [8]: inactive
outcome [9]: inactive
outcome [10]: inactive

CCCCCc1ccc(O)cc1
AC50 [1]: 50 µM (active)

CCCCc1oc2ccccc2c1C(=O)c1cc(I)c(OCCN(CC)CC)c(I)c1
AC50 [2]: 37.8 µM (active)
AC50 [3]: 48.6 µM (active)
AC50 [5]: 62.4 µM (active)
outcome [6]: inactive
AC50 [7]: 59.1 µM (active)
outcome [8]: inactive
outcome [9]: inactive
AC50 [10]: 59.6 µM (active)

O=C1NS(=O)(=O)c2ccccc21
outcome [2]: inactive
outcome [3]: inactive
AC50 [4]: 73.2 µM (active)
outcome [5]: inactive
outcome [6]: inactive
outcome [7]: inactive
outcome [8]: inactive
outcome [9]: inactive
outcome [10]: inactive

From PubChem BioAssay (EPA / NIEHS)
